Measurements: publication PMC4336329 (PLoS ONE, 2015)
About 14,000 (4.5%) of roughly 310,000 compounds showed an effect of 50% or more. Effects have a minus sign here. The list comes from a sample in which strong results are over-represented; it also holds similar structures and randomly drawn compounds.

target: human ether-à-go-go-related gene (hERG) potassium channel (human, UniProt Q12809); test: primary screen, population patch clamp on CHO cells stably expressing hERG; higher = less effect of the substance
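Also: peak tail current of the secondary pulse compared with the same well before compound.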

Sequence of human ether-à-go-go-related gene (hERG) potassium channel (Q12809 whole entry, looked up): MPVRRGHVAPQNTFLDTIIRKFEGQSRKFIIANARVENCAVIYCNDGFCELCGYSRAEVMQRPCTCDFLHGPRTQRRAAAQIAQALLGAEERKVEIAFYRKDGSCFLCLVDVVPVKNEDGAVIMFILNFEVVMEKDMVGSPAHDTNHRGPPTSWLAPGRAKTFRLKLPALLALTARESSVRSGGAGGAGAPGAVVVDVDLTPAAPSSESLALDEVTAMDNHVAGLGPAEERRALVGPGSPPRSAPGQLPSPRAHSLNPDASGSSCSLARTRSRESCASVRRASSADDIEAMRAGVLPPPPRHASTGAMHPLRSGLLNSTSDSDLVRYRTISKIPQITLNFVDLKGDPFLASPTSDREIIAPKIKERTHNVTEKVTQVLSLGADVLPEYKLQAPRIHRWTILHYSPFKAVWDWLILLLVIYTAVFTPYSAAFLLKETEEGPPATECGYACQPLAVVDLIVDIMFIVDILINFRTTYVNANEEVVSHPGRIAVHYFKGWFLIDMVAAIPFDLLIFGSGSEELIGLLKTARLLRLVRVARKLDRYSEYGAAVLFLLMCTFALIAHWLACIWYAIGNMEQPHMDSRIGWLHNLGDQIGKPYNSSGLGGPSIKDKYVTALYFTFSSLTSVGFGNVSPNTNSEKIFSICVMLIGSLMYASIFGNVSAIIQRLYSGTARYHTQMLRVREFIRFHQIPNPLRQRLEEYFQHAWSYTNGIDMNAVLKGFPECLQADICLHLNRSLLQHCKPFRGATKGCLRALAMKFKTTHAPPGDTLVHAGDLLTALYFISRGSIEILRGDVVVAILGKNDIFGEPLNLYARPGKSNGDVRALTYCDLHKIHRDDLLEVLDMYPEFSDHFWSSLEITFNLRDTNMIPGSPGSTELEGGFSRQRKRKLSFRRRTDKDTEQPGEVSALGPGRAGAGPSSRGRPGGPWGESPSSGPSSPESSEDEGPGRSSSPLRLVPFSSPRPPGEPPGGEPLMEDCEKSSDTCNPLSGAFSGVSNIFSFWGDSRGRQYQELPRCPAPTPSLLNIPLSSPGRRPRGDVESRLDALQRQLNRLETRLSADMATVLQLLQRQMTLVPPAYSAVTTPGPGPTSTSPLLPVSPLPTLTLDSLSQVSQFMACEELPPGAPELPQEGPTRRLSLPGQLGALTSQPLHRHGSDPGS

SMILES | hERG current change (%, negative = inhibition) at 10uM
CC(C)c1cccc(OCCN2CCCC2)c1 | 5.18%
O=C1COc2ccc(C(=O)COC(=O)Cc3ccccc3)cc2N1 | -13%
CCOC(=O)C(CC)/C(C)=N\NC(=O)c1cccc(C)c1 (stereo not shown) | 35.5%
N#Cc1cccc(NC(=O)COC(=O)CCc2ccc(S(=O)(=O)N3CCOCC3)cc2)c1 | -60.1%
Cc1ccc(S(=O)(=O)CC(=O)N2CCCCCC2)cc1 | 13.6%
O=C(c1ccccc1)N(Cc1cccnc1)C1(C(=O)Nc2ccccc2)CCCCC1 | 5.29%
Cc1ccc(C)n1CCN1CCN(C(=O)CSc2nc3ccccc3nc2N2CCOCC2)CC1 | -54.5%
Cc1ccc(C)c(NC(=O)CSc2nc(=O)n(CCN3CCOCC3)c3c2CCCC3)c1 | -24.2%
CCOc1ccccc1N1C(=O)NC(=O)C(CCc2ccncc2)(CCc2ccncc2)C1=O | -29.6%
CCOc1ccc(CCNC(=O)Nc2ccccc2C)cc1OCC | 5.4%
CN(C)S(=O)(=O)N1CCC(CO)(CCc2ccccc2)CC1 | -8.86%
O=C(NCCN1CCCCC1)c1ccco1 | 7.02%
O=[N+]([O-])c1ccc(N2CCN(S(=O)(=O)c3ccc(Cl)cc3)CC2)cc1NCc1cccnc1 | 2.59%
Cc1ccc(NC(=O)CN(C)S(=O)(=O)c2cccc3cccnc23)c(C)c1 | 4.3%
COc1cccc(-c2ccc3nnc(SCC(=O)N4CCOCC4)n3n2)c1 | -6.27%
C=CCn1cccc(C(=O)Nc2ccc(F)cc2)c1=O | -24.8%
COc1ccc(C(=O)O)cc1S(=O)(=O)NC(C)C12CC3CC(CC(C3)C1)C2 (stereo not shown) | 1.27%
CN(CC(=O)Nc1ccccc1Cl)C(=O)COC(=O)c1ccc(C(F)(F)F)cc1 | -9.53%
CC(=O)c1ccc(OCC(C)C)c(CC(C(N)=O)C(N)=O)c1 | 19.2%
CN(Cc1ccccc1)C1=CC(=[N+]2CCCCC2)CC(C)(C)C1.[I-] | -54.3%
c1ccc(CCCCN2CCN=C2Nc2ccccc2)cc1 | -42%
CN1CCN(C2=C(NS(=O)(=O)c3ccccc3)C(=O)c3ccccc3C2=O)CC1 | 2.75%

SMILES | hERG current change (%, negative = inhibition) at 10uM
CC(C)=C1C2CCC1C1C(=O)N(c3nc(-c4ccccc4)c(C)s3)C(=O)C21 (stereo not shown) | -2.93%
COc1ccccc1NC(=O)CN1CCN(c2ccccc2)CC1 | -12.7%
CC1CCN(CC(O)COC2CC(C)CC(C)(C)C2)CC1.Cl (stereo not shown) | -54.5%
CCC(CC)c1nn2c(N)c(/C=C3\C=Nc4ccccc43)c(=O)nc2s1 | 0.567%
CCOC(=O)N1CCN(CCC(=O)Nc2ccc(Br)cc2)CC1 | -33.2%
CCOc1ccccc1CNc1nc2nc3c(c(=O)n2[nH]1)CCC3 | 19.6%
CCOc1ccc(N2CC(C(=O)Nc3ccc(F)cc3F)CC2=O)cc1 (stereo not shown) | -3.45%
Cc1ccc(S(=O)(=O)N2CCC(C(=O)NN3CCCCC3)CC2)cc1 | 4.16%
c1ccc2c(c1)c1cccc3ccc4cccc2c4c31 | 16.4%
CN1CCN(S(=O)(=O)c2ccc(N(C)CC(=O)Nc3ccc(F)cc3)nc2)CC1 | -4.31%
COC(=O)CCCC(=O)N1CCC(CO)(CCc2ccccc2)CC1 | -23.8%
CCCCn1c(O)c(/C(CC)=N/N2CCCCC2c2cccnc2)c(=O)[nH]c1=S (stereo not shown) | -27%
CN(C)c1ccc(/C=C(\NC(=O)c2ccccc2)C(=O)NCc2cccnc2)cc1 | -18.9%
CCOC(=O)N1CCc2c(sc(NC(=O)Cc3ccccc3)c2C(=O)c2ccc(OC)cc2)C1 | 13.7%
CCN(CC(=O)Nc1cccc(F)c1)Cc1nc2ccccc2c(=O)[nH]1 | -31.7%
O=C(Nc1ccccc1)c1ccc(-c2ccc([N+](=O)[O-])cc2)o1 | 4.73%
COc1ccc(CN(C)C(=O)C2CCN(C(=O)Nc3ccccc3)CC2)cc1 | -16.3%
COc1cc(/C=N/NC(=O)C2CCN(CC(O)COCc3ccccc3)CC2)ccc1O (stereo not shown) | -78.1%
CSCCCN1CCCC(CO)(Cc2ccc(F)cc2)C1 (stereo not shown) | -30.1%
CN(C)S(=O)(=O)c1ccc(Cl)c(NC(=O)CSc2nc3ccccc3c(=O)n2CCCN2CCOCC2)c1 | -73.9%
CCOC(=O)c1ccc(NC(=O)c2nc[nH]c2C(=O)N2CCN(c3ccccc3)CC2)cc1 | 3.29%
